Experimental data published in PubChem BioAssay AID1159580 (chemical genetic matrix, 2015).
Hit rate of the full screen: of about 5,500 compounds, about 2,000 (36%) were called active. Not shown: some 18% with an inconclusive outcome. The list shows a part of the results. Unmarked numbers belong to inactive results. No stated cut-off is given here; in the data, active means normalized growth mostly below about 0.91 (no sharp cut-off); inconclusive means no clear call, values can overlap the other calls; inactive means mostly above about 0.92.

Test: chemical genetic growth profiling, strain panel (AID 1159580);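 further: tested at 20 µM; growth read once vehicle control cultures reached saturation at 30 °C; 1 = growth at the plate median or of vehicle wells; lower values mean less growth of the strain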
Details: S. cerevisiae deletion strains, growth OD

Question: Which normalized growth (locus YAL021C, strain ccr4, hits give low values) does the source give for `c1ccc2c(Cc3c[nH]c4ccccc34)c[nH]c2c1` here?
Answer: Its normalized growth is 0.848 (active).

Question: What about the normalized growth (locus YAL026C, strain drs2, hits give low values) of the same compound?
Answer: The normalized growth was 0.263 (active).

Question: And the normalized growth (locus YAL030W, strain snc1, hits give low values)?
Answer: Its normalized growth is 0.785 (active).

Question: And the normalized growth (locus YBL061C, strain skt5, hits give low values)?
Answer: The normalized growth was 0.51 (active).

Question: And the normalized growth (locus YBR009C, strain hhf1, hits give low values)?
Answer: Its normalized growth is 0.341 (active).

Question: And the normalized growth (locus YBR023C, strain chs3, hits give low values)?
Answer: Its normalized growth is 0.523 (active).

Question: What about the normalized growth (locus YBR171W, strain sec66, hits give low values) of the same compound?
Answer: Its normalized growth is 0.515 (active).

Question: What about the normalized growth (locus YBR231C, strain swc5, hits give low values) of the same compound?
Answer: Its normalized growth is 0.501 (active).

Question: And the normalized growth (locus YBR279W, strain paf1, hits give low values)?
Answer: The normalized growth was 0.496 (active).

Question: What about the normalized growth (locus YCL011C, strain gbp2, hits give low values) of the same compound?
Answer: Its normalized growth is 0.319 (active).

Question: And the normalized growth (locus YCL016C, strain dcc1, hits give low values)?
Answer: The normalized growth was 0.543 (active).

Question: What about the normalized growth (locus YCL069W, strain vba3, hits give low values) of the same compound?
Answer: Its normalized growth is 0.364 (active).

Question: And the normalized growth (locus YCR088W, strain abp1, hits give low values)?
Answer: The normalized growth was 0.632 (active).

Question: And the normalized growth (locus YDL005C, strain med2, hits give low values)?
Answer: Its normalized growth is 0.939.

Question: And the normalized growth (locus YDL040C, strain nat1, hits give low values)?
Answer: The normalized growth was 0.784 (active).

Question: And the normalized growth (locus YDR001C, strain nth1, hits give low values)?
Answer: Its normalized growth is 0.824 (active).

Question: What about the normalized growth (locus YDR069C, strain doa4, hits give low values) of the same compound?
Answer: The normalized growth was 1.

Question: What about the normalized growth (locus YDR137W, strain rgp1, hits give low values) of the same compound?
Answer: The normalized growth was 0.331 (active).

Question: What about the normalized growth (locus YDR159W, strain sac3, hits give low values) of the same compound?
Answer: Its normalized growth is 0.547 (active).

Question: What about the normalized growth (locus YDR195W, strain ref2) of the same compound?
Answer: Its normalized growth is 1.24 [resistant] (active).

Question: And the normalized growth (locus YDR297W, strain sur2, hits give low values)?
Answer: The normalized growth was 0.704 (active).

Question: And the normalized growth (locus YDR334W, strain swr1, hits give low values)?
Answer: Its normalized growth is 0.459 (active).

Question: What about the normalized growth (locus YDR335W, strain msn5, hits give low values) of the same compound?
Answer: The normalized growth was 0.501 (active).

Question: And the normalized growth (locus YDR392W, strain spt3, hits give low values)?
Answer: The normalized growth was 0.11 (active).

Question: And the normalized growth (locus YEL003W, strain gim4, hits give low values)?
Answer: Its normalized growth is 0.282 (active).

Question: What about the normalized growth (locus YEL037C, strain rad23, hits give low values) of the same compound?
Answer: Its normalized growth is 0.779 (active).

Question: What about the normalized growth (locus YEL061C, strain CIN8 (second series), hits give low values) of the same compound?
Answer: Its normalized growth is 0.413 (active).

Question: And the normalized growth (locus YER015W, strain faa2, hits give low values)?
Answer: Its normalized growth is 0.443 (active).

Question: And the normalized growth (locus YER016W, strain bim1, hits give low values)?
Answer: The normalized growth was 0.681 (active).

Question: And the normalized growth (locus YER111C, strain swi4, hits give low values)?
Answer: Its normalized growth is 0.455 (active).

Question: And the normalized growth (locus YER155C, strain BEM2 (second series), hits give low values)?
Answer: Its normalized growth is 0.147 (active).

Question: And the normalized growth (locus YFR010W, strain ubp6, hits give low values)?
Answer: The normalized growth was 0.836 (active).

Question: What about the normalized growth (locus YGL167C, strain pmr1, hits give low values) of the same compound?
Answer: Its normalized growth is 0.958.

Question: What about the normalized growth (locus YGL173C, strain kem1, hits give low values) of the same compound?
Answer: The normalized growth was 0.765 (active).

Question: What about the normalized growth (locus YGL227W, strain vid30, hits give low values) of the same compound?
Answer: Its normalized growth is 0.154 (active).

Question: What about the normalized growth (locus YGL240W, strain doc1, hits give low values) of the same compound?
Answer: The normalized growth was 0.68 (active).

Question: What about the normalized growth (locus YGL253W, strain hxk2, hits give low values) of the same compound?
Answer: Its normalized growth is 0.348 (active).

Question: What about the normalized growth (locus YHR013C, strain ard1, hits give low values) of the same compound?
Answer: Its normalized growth is 0.617 (active).

Question: What about the normalized growth (locus YHR027C, strain rpn1, hits give low values) of the same compound?
Answer: Its normalized growth is 0.615 (active).

Question: What about the normalized growth (locus YHR030C, strain SLT2, hits give low values) of the same compound?
Answer: The normalized growth was 0.428 (active).

Question: And the normalized growth (locus YHR079C, strain IRE1, hits give low values)?
Answer: Its normalized growth is 0.531 (active).

Question: What about the normalized growth (locus YHR142W, strain chs7, hits give low values) of the same compound?
Answer: The normalized growth was 0.202 (active).

Question: And the normalized growth (locus YJL092W, strain hpr5, hits give low values)?
Answer: Its normalized growth is 0.635 (active).

Question: What about the normalized growth (locus YJL095W, strain BCK1 (second series), hits give low values) of the same compound?
Answer: The normalized growth was 0.47 (active).

Question: And the normalized growth (locus YJL095W, strain BCK1, hits give low values)?
Answer: The normalized growth was 0.528 (active).

Question: What about the normalized growth (locus YJL115W, strain asf1, hits give low values) of the same compound?
Answer: Its normalized growth is 0.811 (active).

Question: What about the normalized growth (locus YJL129C, strain trk1, hits give low values) of the same compound?
Answer: The normalized growth was 0.518 (active).

Question: What about the normalized growth (locus YJL154C, strain vps35, hits give low values) of the same compound?
Answer: The normalized growth was 0.794 (active).

Question: What about the normalized growth (locus YJL164C, strain tpk1, hits give low values) of the same compound?
Answer: Its normalized growth is 0.429 (active).

Question: What about the normalized growth (locus YJL166W, strain qcr8, hits give low values) of the same compound?
Answer: Its normalized growth is 0.356 (active).

Question: What about the normalized growth (locus YJR066W, strain TOR1, hits give low values) of the same compound?
Answer: The normalized growth was 0.54 (active).

Question: And the normalized growth (locus YKL160W, strain elf1, hits give low values)?
Answer: The normalized growth was 0.388 (active).

Question: And the normalized growth (locus YKR026C, strain gcn3, hits give low values)?
Answer: The normalized growth was 0.763 (active).

Question: And the normalized growth (locus YKR091W, strain srl3, hits give low values)?
Answer: The normalized growth was 0.802 (active).

Question: And the normalized growth (locus YLL001W, strain dnm1, hits give low values)?
Answer: Its normalized growth is 0.421 (active).

Question: And the normalized growth (locus YLL026W, hits give low values)?
Answer: The normalized growth was 0.469 (active).

Question: What about the normalized growth (locus YLL041C, strain sdh2, hits give low values) of the same compound?
Answer: The normalized growth was 0.758 (active).

Question: What about the normalized growth (locus YLR027C, strain aat2, hits give low values) of the same compound?
Answer: Its normalized growth is 0.446 (active).

Question: What about the normalized growth (locus YLR113W, strain HOG1, hits give low values) of the same compound?
Answer: The normalized growth was 0.648 (active).

Question: What about the normalized growth (locus YLR221C, strain rsa3, hits give low values) of the same compound?
Answer: The normalized growth was 0.343 (active).

Question: And the normalized growth (locus YLR258W, strain gsy2, hits give low values)?
Answer: Its normalized growth is 0.722 (active).

Question: What about the normalized growth (locus YLR262C, strain YPT6 (second series), hits give low values) of the same compound?
Answer: Its normalized growth is 0.348 (active).

Question: And the normalized growth (locus YLR320W, strain mms22, hits give low values)?
Answer: Its normalized growth is 0.235 (active).

Question: What about the normalized growth (locus YLR342W, strain FKS1, hits give low values) of the same compound?
Answer: Its normalized growth is 0.518 (active).

Question: What about the normalized growth (locus YLR357W, strain rsc2, hits give low values) of the same compound?
Answer: The normalized growth was 0.876.

Question: What about the normalized growth (locus YLR370C, strain arc18, hits give low values) of the same compound?
Answer: Its normalized growth is 0.57 (active).

Question: What about the normalized growth (locus YLR384C, strain iki3, hits give low values) of the same compound?
Answer: Its normalized growth is 0.829 (active).

Question: And the normalized growth (locus YML120C, strain ndi1, hits give low values)?
Answer: Its normalized growth is 0.324 (active).

Question: And the normalized growth (locus YMR058W, strain fet3, hits give low values)?
Answer: Its normalized growth is 0.322 (active).

Question: And the normalized growth (locus YMR125W, strain sto1, hits give low values)?
Answer: Its normalized growth is 0.469 (active).

Question: And the normalized growth (locus YMR129W, hits give low values)?
Answer: The normalized growth was 0.647 (active).

Question: What about the normalized growth (locus YMR205C, strain PFK2, hits give low values) of the same compound?
Answer: Its normalized growth is 0.506 (active).

Question: And the normalized growth (locus YMR231W, strain pep5, hits give low values)?
Answer: The normalized growth was 0.249 (active).

Question: What about the normalized growth (locus YNL071W, strain lat1, hits give low values) of the same compound?
Answer: Its normalized growth is 0.106 (active).

Question: And the normalized growth (locus YNL183C, strain NPR1, hits give low values)?
Answer: Its normalized growth is 0.593 (active).

Question: And the normalized growth (locus YNL209W, strain ssb2, hits give low values)?
Answer: Its normalized growth is 0.644 (active).

Question: And the normalized growth (locus YNL248C, strain rpa49, hits give low values)?
Answer: Its normalized growth is 0.629 (active).

Question: And the normalized growth (locus YNL322C, strain KRE1 (second series), hits give low values)?
Answer: The normalized growth was 0.73 (active).

Question: And the normalized growth (locus YNR049C, strain mso1, hits give low values)?
Answer: The normalized growth was 0.674 (active).

Question: And the normalized growth (locus YOR001W, strain rrp6, hits give low values)?
Answer: The normalized growth was 0.531 (active).

Question: What about the normalized growth (locus YOR070C, strain gyp1, hits give low values) of the same compound?
Answer: Its normalized growth is 0.379 (active).

Question: What about the normalized growth (locus YOR080W, strain dia2, hits give low values) of the same compound?
Answer: The normalized growth was 0.772 (active).

Question: What about the normalized growth (locus YOR083W, strain WHI5, hits give low values) of the same compound?
Answer: Its normalized growth is 0.419 (active).

Question: What about the normalized growth (locus YOR106W, strain vam3, hits give low values) of the same compound?
Answer: Its normalized growth is 0.43 (active).

Question: And the normalized growth (locus YOR231W, strain MKK1, hits give low values)?
Answer: The normalized growth was 0.511 (active).

Question: What about the normalized growth (locus YOR265W, strain rbl2, hits give low values) of the same compound?
Answer: Its normalized growth is 0.534 (active).

Question: What about the normalized growth (locus YOR270C, strain vph1, hits give low values) of the same compound?
Answer: The normalized growth was 0.338 (active).

Question: What about the normalized growth (locus YOR290C, strain snf2, hits give low values) of the same compound?
Answer: The normalized growth was 0.219 (active).

Question: And the normalized growth (locus YPL051W, strain arl3, hits give low values)?
Answer: Its normalized growth is 0.264 (active).

Question: What about the normalized growth (locus YPL078C, strain atp4, hits give low values) of the same compound?
Answer: Its normalized growth is 0.363 (active).

Question: What about the normalized growth (locus YPL106C, strain sse1, hits give low values) of the same compound?
Answer: The normalized growth was 1.

Question: What about the normalized growth (locus YPL240C, strain hsp82, hits give low values) of the same compound?
Answer: The normalized growth was 0.63 (active).

Question: And the normalized growth (locus YPL256C, strain CLN2, hits give low values)?
Answer: Its normalized growth is 0.652 (active).
